Laboratory results: PubChem BioAssay (NCI)
Compounds without any hit were thinned out: in the full panel of roughly 83,000, 20% have a hit.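 Each cell line was grown in a 96-well plate and treated with one concentration of compound for 48 hours. Values below 10 were considered active.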 Unmarked numbers belong to inactive results. Active and inactive are the calls of the source.

Tests used:
Test in all cases: NCI-60 one-dose screen, 48 h (100 = growth as untreated, 0 = no growth, -100 = all killed)
Conditions in all cases: 10 µM unless noted
[1] = system: DU-145 prostate
[2] = system: K-562 leukemia
[3] = system: MALME-3M melanoma
[4] = system: MDA-MB-231 breast
[5] = system: RXF 393 renal
[6] = system: SF-268 CNS
[7] = system: SF-295 CNS
[8] = system: SF-539 CNS
[9] = system: UACC-257 melanoma
[10] = system: M14 melanoma

Structure (SMILES): CCN(CC)CCOc1ccc2ccc(=O)oc2c1
- growth [1]: 121%
- growth [2]: 2.68% (active)
- growth [3]: 105%
- growth [4]: 99.5%
- growth [5]: 103%
- growth [6]: 109%
- growth [7]: 94.3%
- growth [8]: 101%
- growth [9]: 93%
- growth [10]: 94.8%

Structure (SMILES): C=C1C(=O)O[C@@H]2C3C(=C(C)CC[C@@H]12)CC1O[C@]13C (stereo not given in full)
- growth [1]: 52.9% [6.75 µM]
- growth [2]: 49.6% [6.75 µM]
- growth [3]: 77.6% [6.75 µM]
- growth [4]: 93.5% [6.75 µM]
- growth [5]: 91.6% [6.75 µM]
- growth [6]: 91.2% [6.75 µM]
- growth [7]: 102% [6.75 µM]
- growth [8]: 82.3% [6.75 µM]
- growth [9]: 70.4% [6.75 µM]
- growth [10]: 65.5% [6.75 µM]

Structure (SMILES): CCN(CC)CCCNc1cc(OC)c(OC)c2cccnc12
- growth [1]: 90.3%
- growth [2]: 66.2%
- growth [3]: 90.3%
- growth [4]: 74.2%
- growth [5]: 113%
- growth [6]: 66.1%
- growth [7]: 79.5%
- growth [8]: 55.7%
- growth [9]: 67%
- growth [10]: 48%

Structure (SMILES): Clc1ccc(-c2nc(C(Cl)Cl)nc3cc(-c4ccccc4)nn23)cc1
- growth [1]: -2.59% (active)
- growth [2]: 33.2%
- growth [3]: 46.4%
- growth [4]: 36.9%
- growth [5]: -55% (active)
- growth [6]: 41.7%
- growth [7]: 14.3%
- growth [8]: 44%
- growth [9]: 52.5%
- growth [10]: 24.2%

Structure (SMILES): CNCC[C@H](Oc1cccc2ccccc12)c1cccs1
- growth [1]: 115%
- growth [2]: 54.7%
- growth [3]: 113%
- growth [4]: 7.37% (active)
- growth [5]: 72.3%
- growth [6]: 88.2%
- growth [7]: 94.1%
- growth [8]: 97.5%
- growth [9]: 90.1%
- growth [10]: 104%

Structure (SMILES): O=C1/C(=C/c2ccccn2)SC(=S)N1N1CCOCC1
- growth [1]: 104%
- growth [2]: 103%
- growth [3]: 92.2%
- growth [4]: 92%
- growth [5]: 92.5%
- growth [6]: 99%
- growth [7]: 95.8%
- growth [8]: 105%
- growth [9]: 91.8%
- growth [10]: 100%

Structure (SMILES): Oc1nc(NCc2ccccc2)sc1/C=C1\C=Nc2ncccc21
- growth [1]: 56.5%
- growth [2]: 80.7%
- growth [3]: 129%
- growth [4]: 83.8%
- growth [5]: -14.1% (active)
- growth [6]: 52.3%
- growth [7]: 73.7%
- growth [8]: 23.3%
- growth [9]: 71.3%
- growth [10]: 80.1%

Structure (SMILES): CCOC(=O)NCCCC(=O)NCCc1ccccc1
- growth [1]: 103%
- growth [2]: 106%
- growth [3]: 103%
- growth [4]: 108%
- growth [5]: 101%
- growth [6]: 101%
- growth [7]: 104%
- growth [8]: 106%
- growth [9]: 103%
- growth [10]: 102%

Structure (SMILES): O=C1/C(=C/c2cccc(Br)c2)COc2ccc(O)cc21
- growth [1]: 69.7%
- growth [2]: 2.93% (active)
- growth [3]: 78.9%
- growth [4]: 27.9%
- growth [5]: 70.6%
- growth [6]: 67.6%
- growth [7]: 100%
- growth [8]: 69.3%
- growth [9]: 99.9%
- growth [10]: 76.5%

Structure (SMILES): CNC(=O)Nc1ccc(-c2ccc3ncnc(Nc4cccc(Cl)c4)c3c2)cc1
- growth [1]: 44.8%
- growth [2]: 60.3%
- growth [3]: 53.5%
- growth [4]: 65.7%
- growth [5]: 50.4%
- growth [6]: 52.2%
- growth [7]: 59.9%
- growth [8]: 74.3%
- growth [9]: 65.7%
- growth [10]: 63.2%

Structure (SMILES): Cc1nc2sc(C(=O)Nc3ccccn3)c(N)c2cc1C(C)O (stereo not given)
- growth [1]: 103%
- growth [2]: 31.1%
- growth [3]: 97.9%
- growth [4]: 59.1%
- growth [5]: 71.2%
- growth [6]: 83.6%
- growth [7]: 65.1%
- growth [8]: 59.8%
- growth [9]: 81.6%
- growth [10]: 49.3%

Structure (SMILES): C=CCn1cc(-c2nc3ccccc3s2)c2cc(-c3ccc4c5c(cccc35)C(=O)N(CCO)C4=O)ccc21
- growth [1]: 107%
- growth [2]: 90.8%
- growth [3]: 119%
- growth [4]: 85.2%
- growth [5]: 100%
- growth [6]: 90.5%
- growth [7]: 91.2%
- growth [8]: 104%
- growth [9]: 107%
- growth [10]: 106%

Structure (SMILES): Clc1ccc2nn3c4ccccc4c(OCCN4CCOCC4)nc3c2c1
- growth [1]: 98.9%
- growth [2]: 88.2%
- growth [3]: 134%
- growth [4]: 81.4%
- growth [5]: 79.3%
- growth [6]: 91.8%
- growth [7]: 93.9%
- growth [8]: 91.6%
- growth [9]: 107%
- growth [10]: 122%

Structure (SMILES): Cc1ccc(-c2nc(SCC(=O)N3CCN(c4cc5c(cc4F)c(=O)c(C(=O)O)cn5C4CC4)CC3)nc(Cl)c2C#N)cc1
- growth [1]: 106%
- growth [2]: 98.2%
- growth [3]: 106%
- growth [4]: 99.7%
- growth [5]: 106%
- growth [6]: 93.5%
- growth [7]: 97.4%
- growth [8]: 100%
- growth [9]: 99.3%
- growth [10]: 99%

Structure (SMILES): Cc1cc(C(=O)CCCC(=O)c2cc(C)c(O)c(C)c2)cc(C)c1O
- growth [1]: 109%
- growth [2]: 27.4%
- growth [3]: 92.3%
- growth [4]: 98.1%
- growth [5]: 84.2%
- growth [6]: 99%
- growth [7]: 99.9%
- growth [8]: 102%
- growth [9]: 105%
- growth [10]: 98.6%

Structure (SMILES): CC/C(=C(/c1ccc(O)cc1)c1ccc(OCCN2CCCCC2)cc1)c1ccc(OC)cc1
- growth [1]: 71.3%
- growth [2]: -30.8% (active)
- growth [3]: -28.3% (active)
- growth [4]: 55.1%
- growth [5]: 68.4%
- growth [6]: 62.6%
- growth [7]: 86.9%
- growth [8]: 86.3%
- growth [9]: 81%
- growth [10]: -61.2% (active)

Structure (SMILES): COc1cc(N2C(=O)[C@H](Cl)C2c2ccc(SC)cc2)cc(OC)c1OC (stereo not given in full)
- growth [1]: 7.66% (active)
- growth [2]: 4.94% (active)
- growth [3]: 78.4%
- growth [4]: 29.3%
- growth [5]: -16.1% (active)
- growth [6]: 28.9%
- growth [7]: -7.12% (active)
- growth [8]: 8.03% (active)
- growth [9]: 27.3%
- growth [10]: -2.68% (active)

Structure (SMILES): Cc1nc2sc(C(=O)Nc3cccc(Cl)c3C)c(N)c2cc1C(=O)/C=C/c1ccccc1
- growth [1]: 5.7% (active)
- growth [2]: 10.2%
- growth [3]: 39.7%
- growth [4]: -38.4% (active)
- growth [5]: -82.8% (active)
- growth [6]: 4.07% (active)
- growth [7]: -14.8% (active)
- growth [8]: -25.5% (active)
- growth [9]: 64.2%
- growth [10]: -15.9% (active)

Structure (SMILES): CN(C)Cc1cc(C(C)(C)C)cc(Br)c1O
- growth [1]: 109%
- growth [2]: 106%
- growth [3]: 122%
- growth [4]: 113%
- growth [5]: 93.9%
- growth [6]: 104%
- growth [7]: 97.3%
- growth [8]: 88.6%
- growth [9]: 119%
- growth [10]: 101%

Structure (SMILES): CS(=O)(=O)Nc1cc(-c2ccc3ncnc(Nc4ccc(F)c(Cl)c4)c3c2)ccc1Cl
- growth [1]: 39.8%
- growth [2]: 39.4%
- growth [3]: 53.4%
- growth [4]: 54.3%
- growth [5]: 22%
- growth [6]: 52.7%
- growth [7]: 15.6%
- growth [8]: 52.1%
- growth [9]: 59.6%
- growth [10]: 46.8%

Structure (SMILES): Cc1ccc(S(=O)(=O)N2CCCN(c3nc(-c4ccccc4)nc4nc(-c5ccccc5)oc34)CC2)cc1
- growth [1]: 113%
- growth [2]: 97.3%
- growth [3]: 111%
- growth [4]: 96.8%
- growth [5]: 128%
- growth [6]: 106%
- growth [7]: 105%
- growth [8]: 96%
- growth [9]: 108%
- growth [10]: 110%

Structure (SMILES): COc1ccc(C2[C@@H](c3ccccc3)C(=O)N2c2cc(OC)c(OC)c(OC)c2)cc1F (stereo not given in full)
- growth [1]: 11%
- growth [2]: 5.35% (active)
- growth [3]: 69.1%
- growth [4]: 32.3%
- growth [5]: 13.5%
- growth [6]: 31.5%
- growth [7]: 0.875% (active)
- growth [8]: 14.8%
- growth [9]: 20.8%
- growth [10]: 4.59% (active)

Structure (SMILES): COc1cc(-c2ccc[nH]2)[nH]c1/C=C1\N=C(C)C(CC(=O)OCC(C)(C)C)=C1C
- growth [1]: -73.9% (active)
- growth [2]: -42.9% (active)
- growth [3]: -76.3% (active)
- growth [4]: -57.2% (active)
- growth [5]: -82.3% (active)
- growth [6]: -70.8% (active)
- growth [7]: -81.8% (active)
- growth [8]: -69.3% (active)
- growth [9]: -81.4% (active)
- growth [10]: -86.3% (active)

Structure (SMILES): c1ccc(Nc2nc3c(s2)CCc2c[nH]cc2-3)nc1
- growth [1]: 103%
- growth [2]: 66.3%
- growth [3]: 92.5%
- growth [4]: 82.7%
- growth [5]: 104%
- growth [6]: 92.5%
- growth [7]: 107%
- growth [8]: 106%
- growth [9]: 88.7%
- growth [10]: 102%

Structure (SMILES): COc1cc(-c2nccc3[nH]c(-c4cccc5[nH]ccc45)nc23)cc(OC)c1OC
- growth [1]: 22.7%
- growth [2]: 8.35% (active)
- growth [3]: 56%
- growth [4]: 19.7%
- growth [5]: 50.8%
- growth [6]: 34.2%
- growth [7]: 21%
- growth [8]: 3.35% (active)
- growth [9]: 58.7%
- growth [10]: 20.6%

Structure (SMILES): CCOC(=O)C/C(=N\Nc1cc(=O)[nH]c2ccc(OC)cc12)C(=O)OCC
- growth [1]: 99.6%
- growth [2]: 89.3%
- growth [3]: 104%
- growth [4]: 98.4%
- growth [5]: 96.4%
- growth [6]: 98%
- growth [7]: 101%
- growth [8]: 90.9%
- growth [9]: 108%
- growth [10]: 102%

Structure (SMILES): c1csc(-c2cn3nc(-c4c[nH]c5ccccc45)sc3n2)c1
- growth [1]: 13.4%
- growth [2]: 15.6%
- growth [3]: 23.7%
- growth [4]: 22.9%
- growth [5]: 34.4%
- growth [6]: 46.1%
- growth [7]: 14.4%
- growth [8]: -12.8% (active)
- growth [9]: 60.1%
- growth [10]: 8.8% (active)
